RORg inh – ROR gamma (mouse) transcription inhibition; AID 2551; 5.4% of 310,000 active; Potency, µM (top dose mostly 53.6 µM), usual class: inhibitors; Drosophila S2 Gal4-RORgamma UAS-luciferase reporter, 20 h; also: nearly all actives have a fitted effect of over 60% in size
Target sequence (P51450 whole entry, looked up, the tested form may be a part): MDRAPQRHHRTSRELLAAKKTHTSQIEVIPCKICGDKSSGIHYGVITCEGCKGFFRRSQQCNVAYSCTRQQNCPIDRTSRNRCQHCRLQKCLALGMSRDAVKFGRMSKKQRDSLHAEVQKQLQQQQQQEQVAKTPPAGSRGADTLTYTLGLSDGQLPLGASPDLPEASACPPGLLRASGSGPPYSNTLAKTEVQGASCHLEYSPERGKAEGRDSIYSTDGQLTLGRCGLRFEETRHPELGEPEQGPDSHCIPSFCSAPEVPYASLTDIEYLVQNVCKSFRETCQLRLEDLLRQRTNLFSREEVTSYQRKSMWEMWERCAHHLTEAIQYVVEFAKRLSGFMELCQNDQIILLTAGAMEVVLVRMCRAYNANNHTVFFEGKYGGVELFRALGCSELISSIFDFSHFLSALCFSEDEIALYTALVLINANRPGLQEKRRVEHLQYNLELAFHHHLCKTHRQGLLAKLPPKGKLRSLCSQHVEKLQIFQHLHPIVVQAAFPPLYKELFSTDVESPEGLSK
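ROR gamma transcriptional activity was tracked as Gal4-UAS luciferase output in stably transfected Drosophila Schneider cells, with compound added 1 hr before 700 uM copper sulfate induction and a 20 hr ambient-temperature incubation.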
SW480 rerep – inducers of DNA re-replication in SW480 colon cancer cells; Potency, µM (highest dose often 46.1 µM), hits mostly activators; SW480 DNA re-replication, Hoechst DNA content imaging, 48 h; 1.8% of 340,000 active; also: nearly all actives have a fitted effect of over 55% in size
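Per well, 250 cells were exposed to pinned compound for 48 hr. Nuclear DNA was visualised with Hoechst (40 min, 37 C) and total object intensity recorded by fluorescence scanning.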
KB-V1 MDR tox – KB-V1 MDR subline cytotoxicity. KB-V1 MDR cells viability, CellTiter-Glo, 72 h. Potency, µM (titrated, usually from 46.1 µM), most hits filed as cytotoxic. 3.4% of 400,000 active. AID 1347076; also: nearly all actives have a fitted effect of over 60% in size
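Drug-selected KB-V1 cells, grown in DMEM lacking phenol red with 10% FBS, receive compound titrations; after three days at 37 degrees C, surviving cell ATP is quantified by CellTiter-Glo luminescence and responses normalized and curve-fitted.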
Gal4-VP16 FLuc – inhibits Gal4-VP16 luciferase reporter, ROR gamma counter-screen | Potency, µM (titrated, usually from 53.6 µM), most hits filed as inhibitors | AID 2546 | 3.5% of 310,000 active | Drosophila S2 Gal4-VP16 UAS-luciferase, luminescence, 20 h;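 also: Gal4-VP16 expression switched on by copper sulfate through the metallothionein promoter; nearly all actives have a fitted effect of over 50% in size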
KB-3-1 cytotox – KB-3-1 parental cell cytotoxicity; KB-3-1 viability, CellTiter-Glo ATP luminescence, 72 h; Potency, µM (series often up to 46.1 µM), most hits filed as cytotoxic; 1.4% of 400,000 active; AID 1347075; also: nearly all actives have a fitted effect of over 60% in size
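Using CellTiter-Glo luminescence, growth of non-resistant KB-3-1 adenocarcinoma cells is assessed 72 h after pin-tool compound addition at 37 °C. Normalized responses across the concentration series yield fitted curves.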
MCF10A rereplic – inducers of DNA re-replication in MCF 10A breast cells. MCF 10A DNA re-replication, Hoechst nuclear intensity, 48 h. Potency, µM (top dose mostly 46.1 µM), usual class: activators. 2.9% of 350,000 active. AID 624296; also: nearly all actives have a fitted effect of over 50% in size
Large screens that a line does not name were inactive. Sampled rows, rich in hits. Any-hit rate of the full collection: about 10%. Calls follow the shape of the dose curve; as a rule, active = well fitted curve in the direction sought with a large enough effect; inconclusive = small, poorly fitted or top-dose-only effect, or another doubt; inactive = no such curve, though single readings can be large; an effect the other way counts as inactive or inconclusive.

CCOC(=O)c1c(NC(=O)C2CCCO2)sc2c1CCC2 (stereo unspecified)	MCF10A rereplic inconclusive
O=C(NCCc1ccccc1F)c1ccc2c(c1)OCCO2	RORg inh 0.631µM, Gal4-VP16 FLuc 0.794µM
Nc1ncc(Br)cc1S(=O)(=O)Nc1cc(C(F)(F)F)cc(C(F)(F)F)c1	KB-V1 MDR tox inconclusive, Gal4-VP16 FLuc 22µM, KB-3-1 cytotox inconclusive, MCF10A rereplic inconclusive
Cc1cccn2c(=O)c(C=O)c(Cl)nc12	RORg inh 14µM, SW480 rerep inconclusive, KB-V1 MDR tox inconclusive, Gal4-VP16 FLuc inconclusive, MCF10A rereplic inconclusive
CCOc1ccc(N2CC(c3nc4ccccc4n3Cc3cccc(Cl)c3)CC2=O)cc1 (stereo unspecified)	none (no result: RORg inh, SW480 rerep, Gal4-VP16 FLuc, MCF10A rereplic)
COc1cccc(/C=N/NC(=O)c2cnccn2)c1O	RORg inh 2.2µM, SW480 rerep 5.2µM, Gal4-VP16 FLuc 2.5µM
Nc1nn(-c2ccccc2)c(N)c1N=Nc1ccc2c(c1)OCO2	SW480 rerep 16µM, KB-V1 MDR tox 3.3µM, KB-3-1 cytotox 7.3µM, MCF10A rereplic inconclusive
COn1c(SCc2cccc(Cl)c2)nc2ccccc2c1=O	KB-V1 MDR tox 16µM, KB-3-1 cytotox inconclusive
CC(=O)c1ccc(NC(=O)C(C)n2nc(-c3ccccc3)ccc2=O)cc1 (stereo unspecified)	none (no result: RORg inh, SW480 rerep, Gal4-VP16 FLuc, MCF10A rereplic)
COc1cc2c(cc1OC)C1(Nc3c-2c(-c2ccccc2)nn3-c2ccccc2)C(=O)Nc2ccccc21 (stereo unspecified)	SW480 rerep 5.2µM, KB-V1 MDR tox inconclusive, KB-3-1 cytotox inconclusive, MCF10A rereplic inconclusive
CCN1C(=O)[C@H]2[C@@H](c3ccc(OC)cc3)N[C@]3(CCCN(Cc4ccc(F)cc4)C3=O)[C@H]2C1=O	none (no result: RORg inh, SW480 rerep, Gal4-VP16 FLuc, MCF10A rereplic)
CN(CC(=O)Nc1ccc(Cl)cc1)CC(=O)Nc1sc2c(c1C(N)=O)CCC2	none (no result: RORg inh, SW480 rerep, Gal4-VP16 FLuc, MCF10A rereplic)
CSc1nc2c(c(-c3ccc(O)cc3)c1C#N)CCC2	KB-3-1 cytotox inconclusive, MCF10A rereplic 26µM
O=c1c2sc3nc(N4CCOCC4)c4c(c3c2ncn1-c1ccccc1)CCCC4	KB-V1 MDR tox inconclusive
COc1ccc2c(c1)c1ncn(CCN3CCCCC3)c(=O)c1n2C	none
CCOc1cccc(C2C=C(c3ccc4c(c3)OCO4)NC(c3ccc(Br)cc3)N2)c1O (stereo unspecified)	KB-3-1 cytotox inconclusive (no result: RORg inh, SW480 rerep, Gal4-VP16 FLuc, MCF10A rereplic)
CCOC(=O)[C@]12CCC=C1N(Cc1ccc(Cl)cc1Cl)C(=O)[C@H](CC(=O)N1CCC(c3ccccc3)CC1)C2	none (no result: RORg inh, SW480 rerep, Gal4-VP16 FLuc, MCF10A rereplic)
COc1ccc(C(=O)N2CCN(C(=O)c3cc(OC)c(OC)c(OC)c3)CC2)cc1	none
COC(=O)c1ccc(NC(=O)c2c(NCc3ccc(OC)c(OC)c3)sc3c2CCCC3)cc1	KB-V1 MDR tox inconclusive (no result: RORg inh, SW480 rerep, Gal4-VP16 FLuc, MCF10A rereplic)
COc1ccc2c(c1)c1ncn(CCN3CCCC3)c(=O)c1n2C	RORg inh inconclusive, KB-V1 MDR tox 8.2µM
CN1CC(=O)N(CC(=O)Nc2cccc(C#N)c2)c2ccccc2C1=O	none (no result: RORg inh, SW480 rerep, Gal4-VP16 FLuc, MCF10A rereplic)
Cc1cccn2c(=O)c(C=O)c(N3CCCCC3)nc12	none
O=C1C(Cc2ccccc2)NC(=S)N1Cc1ccccc1 (stereo unspecified)	RORg inh 13µM
C=CCNC(=S)Nc1cc(Cl)ccc1OC	RORg inh 12.6µM, Gal4-VP16 FLuc inconclusive
Cc1ccccc1C(=O)Nc1ccc(OCc2cc(=O)n3cccc(C)c3n2)cc1	none (no result: RORg inh, SW480 rerep, Gal4-VP16 FLuc, MCF10A rereplic)
Cc1cc(=O)oc2cc(OC3C=CC(C#CC(C)(C)C)OC3CO)ccc12 (stereo unspecified)	none (no result: SW480 rerep, KB-V1 MDR tox, KB-3-1 cytotox, MCF10A rereplic)
COc1cccc(C2=Nn3c(nnc3-c3ccccc3C)SC2)c1	RORg inh inconclusive, Gal4-VP16 FLuc 16µM (no result: SW480 rerep, KB-V1 MDR tox, KB-3-1 cytotox, MCF10A rereplic)
Cc1ccnc(SCC(=O)Nc2sc3c(c2C#N)CCC(C(C)(C)C)C3)n1 (stereo unspecified)	KB-V1 MDR tox 13µM, KB-3-1 cytotox inconclusive, MCF10A rereplic inconclusive
Cc1ccc(-n2nc3c(N4CCC(C(=O)NCCC(C)C)CC4)nnc(C)c3c2C)cc1	none (no result: RORg inh, SW480 rerep, Gal4-VP16 FLuc, MCF10A rereplic)
